Laboratory results published in PubChem BioAssay (EPA / NIEHS).
Records with an inconclusive call do not appear. Calls of active or inactive are those of the source. How the source made its calls, unless noted: active means hit-call score of the fitted dose curve at least 0.9, where 1 is the maximum; inactive means score below 0.9.

Columns and labels:
[1] = molecular target: Peroxisome proliferator-activated receptor gamma (Homo sapiens) (UniProt P37231); test: OT_PPARg_PPARgSRC1_0480: Odyssey Thera (OT) 8-hour Protein-Complementation Assay for Peroxisome Proliferator-activated Receptor Gamma / SRC-1 Co-activator (AID 2283387; active means hit-call score of the fitted dose curve at least 0.9, where 1 is the maximum;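 further: nuclear to cytoplasmic split Venus YFP fluorescence ratio reporting PPARg SRC-1 interaction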)
Chain of Peroxisome proliferator-activated receptor gamma (Homo sapiens) (P37231 whole entry, looked up, the tested form may be a part): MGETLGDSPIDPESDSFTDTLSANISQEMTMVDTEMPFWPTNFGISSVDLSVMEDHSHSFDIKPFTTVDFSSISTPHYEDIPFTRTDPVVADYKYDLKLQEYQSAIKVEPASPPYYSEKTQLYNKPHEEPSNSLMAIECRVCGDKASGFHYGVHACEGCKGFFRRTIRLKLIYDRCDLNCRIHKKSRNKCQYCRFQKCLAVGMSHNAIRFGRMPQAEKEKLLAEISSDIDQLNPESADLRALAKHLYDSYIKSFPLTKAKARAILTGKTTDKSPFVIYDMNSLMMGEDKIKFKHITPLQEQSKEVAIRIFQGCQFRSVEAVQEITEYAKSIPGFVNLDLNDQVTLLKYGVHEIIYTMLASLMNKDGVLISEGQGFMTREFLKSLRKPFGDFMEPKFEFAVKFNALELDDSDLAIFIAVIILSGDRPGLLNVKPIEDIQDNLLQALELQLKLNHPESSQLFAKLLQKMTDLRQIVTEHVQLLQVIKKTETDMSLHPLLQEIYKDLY
Summary of the method: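 Read-out: 488 nm N/C fluorescence ratio from complemented Venus YFP fragments, ≥350 cells per image, gain-of-signal fitted against DMSO baseline. Fusions of PPARg/SRC-1 with IFP1/IFP2 expressed transiently in HEK293T; compounds applied 8 h.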

[2] = molecular target: Peroxisome proliferator-activated receptor gamma (Homo sapiens) (UniProt P37231); test: OT_PPARg_PPARgSRC1_1440: Odyssey Thera (OT) 24-hour Protein-Complementation Assay for Peroxisome Proliferator-activated Receptor Gamma/ SRC-1 Co-activator (AID 2283388; active means hit-call score of the fitted dose curve at least 0.9, where 1 is the maximum;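 further: nuclear to cytoplasmic ratio of reconstituted Venus YFP fluorescence in fixed imaged cells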)
Summary of the method: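 Cells carrying the PPARg/SRC-1 fragment-complementation reporter receive compound for 24 hours, are fixed and counterstained with Draq5, then imaged. Increased nuclear relative to cytoplasmic YFP fluorescence above DMSO baseline indicates binding activity.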

[3] = CEETOX_H295R_11DCORT: CeeTox H295R High-throughput Steroidogenesis Assay for 11-Deoxycortisol (11DCORT) (AID 2283432); details: actives raise or lower the signal;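 on AC50: 11-deoxycortisol secreted into the medium measured by LC-MS/MS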
Summary of the method: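 H295R cells; 10 uM forskolin prestim 48 h; compound in 0.1% DMSO 48 h; media extracted with MTBE; 11-deoxycortisol by LC-MS/MS, 7-point standard curve; gain/loss vs DMSO baseline; viability by MTT in same wells.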

[4] = CEETOX_H295R_OHPREG: CeeTox H295R High-throughput Steroidogenesis Assay for OH-Pregnenolone (OHPREG) (AID 2283434); details: actives raise or lower the signal
Summary of the method: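 H295R, 10 uM forskolin pre-stim 48 h; test chemical 48 h, 0.1% DMSO final. MTBE extraction, reverse-phase C18 HPLC-ESI+ MS/MS of medium. Gain/loss vs DMSO; viability by MTT in same wells.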

[5] = CEETOX_H295R_OHPROG: CeeTox H295R High-throughput Steroidogenesis Assay for OH-Progesterone (OHPROG) (AID 2283435); details: actives raise or lower the signal;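 on AC50: 17alpha-hydroxyprogesterone secreted into medium measured by HPLC-MS/MS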
Summary of the method: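 HPLC-MS/MS quantification of 17alpha-hydroxyprogesterone secreted by H295R cells after 48 h chemical exposure, following 48 h 10 uM forskolin prestimulation. Gain or loss of signal fitted relative to DMSO. Viability checked by MTT in the same wells.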

[6] = CEETOX_H295R_CORTIC: CeeTox H295R High-throughput Steroidogenesis Assay for Corticosterone (CORTIC) (AID 2283437); details: actives raise or lower the signal;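 further: corticosterone secreted into medium quantified by mass spectrometry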
Summary of the method: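 48 h forskolin (10 uM) prestim, then 48 h chemical exposure, final DMSO 0.1%. Readout: corticosterone in medium by LC-MS/MS after MTBE extraction. Gain/loss fit vs DMSO; MTT viability in same wells.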

[7] = CEETOX_H295R_CORTISOL: CeeTox H295R High-throughput Steroidogenesis Assay for Cortisol (AID 2283438); details: actives raise or lower the signal;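 further: cortisol secreted into medium quantified by LC-MS/MS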
Summary of the method: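 Read-out: cortisol in culture medium by reverse-phase C18 HPLC with ESI-positive tandem MS, after MTBE liquid-liquid extraction. Cells: human adrenal H295R, forskolin-primed (10 uM, 48 h) before 48 h chemical exposure in 0.1% DMSO.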

[8] = CEETOX_H295R_DOC: CeeTox H295R High-throughput Steroidogenesis Assay for DOC (AID 2283439); details: actives raise or lower the signal
Summary of the method: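 Human adrenocortical H295R cells, passages up to 10, received 10 uM forskolin for 48 h before chemical addition. After another 48 h exposure in 0.1% DMSO, secreted DOC was measured by LC-MS/MS, with gain or loss fitted against DMSO controls.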

[9] = CEETOX_H295R_PROG: CeeTox H295R High-throughput Steroidogenesis Assay for Progesterone (PROG) (AID 2283442); details: actives raise or lower the signal
Summary of the method: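 Measured analyte is progesterone secreted by H295R cells at 48 h of chemical treatment, following 10 uM forskolin priming. Quantitation used HPLC-MS/MS against a 7-point standard curve; cytotoxicity was checked by MTT absorbance.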

[10] = read-out: Fatty acid synthase (Homo sapiens) (UniProt P49327); test: LTEA_HepaRG_FASN: Life Technologies and Expression Analysis (LTEA) Assay for Fatty Acid Synthase (FASN) using HepaRG (AID 2283448); details: mRNA level, 48 h; actives raise or lower the signal;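 on AC50: differentiated human HepaRG liver cells in serum-free induction medium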
Summary of the method: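 HepaRG, 48 h exposure, 8-pt half-log series top 100 uM, 0.5% DMSO vehicle, duplicates. Readout: FASN transcript by Fluidigm qRT-PCR; housekeeping-normalized; bidirectional curve fit vs DMSO baseline.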

[11] = read-out: Cyclin D2 (CCND2), CCND2 (gene 894); test: LTEA_HepaRG_CCND2: Life Technologies and Expression Analysis (LTEA) Assay for Cyclin D2 (CCND2) using HepaRG (AID 2283449); details: mRNA level, 48 h; actives raise or lower the signal;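 further: CCND2 transcript measured by TaqMan qRT-PCR and normalised to three housekeeping genes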
Summary of the method: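 HepaRG, 48 h dosing, 8-pt half-log curve from 100 uM, 0.5% DMSO; duplicate wells. Readout: CCND2 transcript by microfluidic qRT-PCR, housekeeping-normalised; bidirectional fit vs DMSO baseline.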

[12] = read-out: Cyclin Dependent Kinase Inhibitor 1A (CDKN1A), CDKN1A (gene 1026); test: LTEA_HepaRG_CDKN1A: Life Technologies and Expression Analysis (LTEA) Assay for Cyclin Dependent Kinase Inhibitor 1A (CDKN1A) using HepaRG (AID 2283450); details: mRNA level, 48 h; actives raise or lower the signal
Summary of the method: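 Gain or loss of CDKN1A transcript is scored by bidirectional fitting against 0.5% DMSO vehicle. Human HepaRG cultures receive chemicals for 48 h across an 8-point series peaking at 100 uM; expression comes from qRT-PCR.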

[13] = read-out: Cyclin D1 (CCND1), CCND1 (gene 595); test: LTEA_HepaRG_CCND1: Life Technologies and Expression Analysis (LTEA) Assay for Cyclin D1 (CCND1) using HepaRG (AID 2283451); details: mRNA level, 48 h; actives raise or lower the signal;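 on AC50: differentiated human HepaRG liver cells in serum-free induction medium; TaqMan qRT-PCR transcript level normalised to ACTB GAPDH and POLR2A housekeeping genes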
Summary of the method: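 Expression change is measured by qRT-PCR in HepaRG cells after 48 h treatment across eight concentrations topping at 100 uM, with duplicate wells and DMSO (0.5%) serving as baseline for bidirectional fitting.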

[14] = read-out: catalase (CAT), CAT (gene 847); test: LTEA_HepaRG_CAT: Life Technologies and Expression Analysis (LTEA) Assay for catalase (CAT) using HepaRG (AID 2283452); details: mRNA level, 48 h; actives raise or lower the signal;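 on AC50: TaqMan qRT-PCR signal normalized to ACTB GAPDH and POLR2A housekeeping genes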
Summary of the method: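 HepaRG cells in serum-free induction medium, 0.5% DMSO vehicle, exposed 48 h in duplicate over 8 half-log concentrations from 100 uM. CAT mRNA measured by qRT-PCR, normalized to ACTB, GAPDH, POLR2A; bidirectional fit versus DMSO.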

[15] = read-out: flavin-containing dimethylaniline monooxygenases 3 (FMO3), FMO3 (gene 2328); test: LTEA_HepaRG_FMO3: Life Technologies and Expression Analysis (LTEA) Assay for flavin-containing dimethylaniline monooxygenases 3 (FMO3) using HepaRG (AID 2283453); details: mRNA level, 48 h; actives raise or lower the signal;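 on AC50: differentiated human HepaRG liver cells in serum-free induction medium; FMO3 transcript by TaqMan qRT-PCR normalized to ACTB GAPDH and POLR2A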
Summary of the method: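 Eight-point concentration-response in serum-free HepaRG cultures (top 100 uM, 0.5% DMSO, 48 h). Read-out: FMO3 mRNA level normalized to three endogenous control genes, fitted bidirectionally versus vehicle.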

[16] = molecular target: Retinoic acid receptor RXR-alpha (Homo sapiens) (UniProt P19793); test: OT_NURR1_NURR1RXRa_1440: Odyssey Thera (OT) 24-hour HEK293T Protein Complementation Assay for Nurr1/retinoid X receptor (RXR) (AID 2283386; active means hit-call score of the fitted dose curve at least 0.9, where 1 is the maximum)
Chain of Retinoic acid receptor RXR-alpha (Homo sapiens) (P19793 whole entry, looked up, the tested form may be a part): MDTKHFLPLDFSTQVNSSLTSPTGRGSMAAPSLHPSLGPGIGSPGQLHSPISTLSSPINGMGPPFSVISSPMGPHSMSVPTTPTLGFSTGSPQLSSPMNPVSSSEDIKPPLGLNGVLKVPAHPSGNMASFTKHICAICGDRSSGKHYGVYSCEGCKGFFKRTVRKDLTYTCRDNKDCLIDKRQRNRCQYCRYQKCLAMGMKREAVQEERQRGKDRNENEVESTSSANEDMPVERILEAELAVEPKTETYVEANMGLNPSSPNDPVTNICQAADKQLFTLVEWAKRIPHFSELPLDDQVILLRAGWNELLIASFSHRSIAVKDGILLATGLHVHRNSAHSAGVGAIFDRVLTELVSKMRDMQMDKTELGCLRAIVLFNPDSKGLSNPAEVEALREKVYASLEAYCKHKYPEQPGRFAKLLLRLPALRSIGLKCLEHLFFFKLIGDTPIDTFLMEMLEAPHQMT
Summary of the method: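 Fluorescence PCA read-out; HEK293T; 24 h post-dose; bait/prey fused to reporter fragments; gain-of-signal fit vs DMSO negative control.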

[17] = read-out: Tumor necrosis factor receptor superfamily member 6 (Homo sapiens) (UniProt P25445); test: LTEA_HepaRG_FAS: Life Technologies and Expression Analysis (LTEA) Assay for Fas cell surface death receptor (FAS) using HepaRG (AID 2283447); details: mRNA level, 48 h; actives raise or lower the signal
Summary of the method: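 Differentiated HepaRG cells in serum-free induction medium were exposed 48 h to 8 half-log concentrations up to 100 uM in 0.5% DMSO, in duplicate. FAS mRNA was measured by qRT-PCR normalised to ACTB, GAPDH and POLR2A; bidirectional fit versus DMSO.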

Measured: AC50

Chain of Fatty acid synthase (Homo sapiens) (P49327 whole entry, looked up): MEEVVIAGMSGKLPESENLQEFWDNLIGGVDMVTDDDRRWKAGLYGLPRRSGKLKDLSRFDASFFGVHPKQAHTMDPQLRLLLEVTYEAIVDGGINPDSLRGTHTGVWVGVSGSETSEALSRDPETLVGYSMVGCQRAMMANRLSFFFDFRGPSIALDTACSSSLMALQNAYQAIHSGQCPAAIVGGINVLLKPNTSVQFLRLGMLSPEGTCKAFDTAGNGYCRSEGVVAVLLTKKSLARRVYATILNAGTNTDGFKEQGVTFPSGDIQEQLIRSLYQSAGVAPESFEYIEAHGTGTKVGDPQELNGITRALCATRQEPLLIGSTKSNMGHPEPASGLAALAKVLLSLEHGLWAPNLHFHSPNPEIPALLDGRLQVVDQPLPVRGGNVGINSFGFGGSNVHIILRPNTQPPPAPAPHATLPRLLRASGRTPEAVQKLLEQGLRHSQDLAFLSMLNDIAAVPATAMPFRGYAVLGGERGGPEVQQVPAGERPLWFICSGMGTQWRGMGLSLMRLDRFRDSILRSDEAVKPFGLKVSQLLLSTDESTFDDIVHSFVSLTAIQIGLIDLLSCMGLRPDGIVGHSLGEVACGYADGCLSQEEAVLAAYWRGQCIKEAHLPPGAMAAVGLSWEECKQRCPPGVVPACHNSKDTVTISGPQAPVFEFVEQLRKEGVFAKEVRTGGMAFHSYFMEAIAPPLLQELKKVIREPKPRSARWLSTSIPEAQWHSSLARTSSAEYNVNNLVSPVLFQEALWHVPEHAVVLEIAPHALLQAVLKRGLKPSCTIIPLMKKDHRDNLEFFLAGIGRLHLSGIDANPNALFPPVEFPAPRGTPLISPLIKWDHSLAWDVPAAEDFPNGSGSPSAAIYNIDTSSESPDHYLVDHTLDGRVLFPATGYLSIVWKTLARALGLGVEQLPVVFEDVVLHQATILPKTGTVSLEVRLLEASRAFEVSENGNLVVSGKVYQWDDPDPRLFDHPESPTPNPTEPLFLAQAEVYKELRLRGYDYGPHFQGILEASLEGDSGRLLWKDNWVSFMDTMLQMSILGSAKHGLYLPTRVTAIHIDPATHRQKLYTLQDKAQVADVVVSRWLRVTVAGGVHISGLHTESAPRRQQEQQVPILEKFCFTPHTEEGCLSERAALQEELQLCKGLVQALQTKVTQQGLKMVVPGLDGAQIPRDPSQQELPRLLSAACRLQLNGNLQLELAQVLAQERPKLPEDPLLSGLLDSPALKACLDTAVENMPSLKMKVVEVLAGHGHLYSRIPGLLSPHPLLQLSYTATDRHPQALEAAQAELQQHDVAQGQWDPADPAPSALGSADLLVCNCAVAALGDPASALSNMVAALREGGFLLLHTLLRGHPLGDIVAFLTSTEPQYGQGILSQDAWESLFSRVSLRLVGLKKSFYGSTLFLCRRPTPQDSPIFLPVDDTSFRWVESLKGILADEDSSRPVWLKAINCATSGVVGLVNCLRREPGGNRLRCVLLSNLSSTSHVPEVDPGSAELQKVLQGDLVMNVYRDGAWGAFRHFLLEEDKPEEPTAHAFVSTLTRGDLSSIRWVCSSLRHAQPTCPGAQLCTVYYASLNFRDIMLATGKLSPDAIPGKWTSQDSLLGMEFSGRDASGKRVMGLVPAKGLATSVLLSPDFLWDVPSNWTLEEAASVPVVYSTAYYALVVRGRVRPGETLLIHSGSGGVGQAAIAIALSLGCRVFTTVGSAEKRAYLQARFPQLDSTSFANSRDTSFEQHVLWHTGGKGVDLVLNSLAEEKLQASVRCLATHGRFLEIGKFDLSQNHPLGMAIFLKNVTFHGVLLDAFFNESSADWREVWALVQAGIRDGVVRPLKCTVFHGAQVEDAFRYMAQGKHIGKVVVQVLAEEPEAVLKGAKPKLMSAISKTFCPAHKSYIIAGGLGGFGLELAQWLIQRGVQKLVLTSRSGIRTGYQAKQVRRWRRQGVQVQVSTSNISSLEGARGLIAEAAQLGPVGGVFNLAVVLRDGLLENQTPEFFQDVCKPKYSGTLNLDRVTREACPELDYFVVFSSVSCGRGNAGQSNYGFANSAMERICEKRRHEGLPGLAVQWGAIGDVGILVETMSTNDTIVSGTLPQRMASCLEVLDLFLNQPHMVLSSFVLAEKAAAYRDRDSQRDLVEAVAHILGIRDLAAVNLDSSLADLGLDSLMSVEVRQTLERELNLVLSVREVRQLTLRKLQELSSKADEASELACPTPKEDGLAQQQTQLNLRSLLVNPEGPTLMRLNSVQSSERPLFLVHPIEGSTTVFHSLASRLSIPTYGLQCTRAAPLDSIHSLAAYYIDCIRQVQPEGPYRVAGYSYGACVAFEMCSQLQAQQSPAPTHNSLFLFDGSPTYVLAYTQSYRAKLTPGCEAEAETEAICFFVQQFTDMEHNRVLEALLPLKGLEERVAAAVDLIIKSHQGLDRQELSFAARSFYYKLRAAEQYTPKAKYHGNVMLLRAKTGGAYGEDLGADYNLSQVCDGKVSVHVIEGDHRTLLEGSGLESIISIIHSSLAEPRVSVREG

O=C(O)c1cc(Oc2ccc(C(F)(F)F)cc2Cl)ccc1[N+](=O)[O-]
not listed: [16] | [17]
inactive: all other assays above

COP(=O)(OC)C(O)C(Cl)(Cl)Cl (stereo not drawn)
inactive: [16] | [1] | [2] | [10] | [12] | [13] | [14]

Cc1ccn2nc(S(=O)(=O)Nc3c(F)cccc3F)nc2n1
inactive: [16] | [1] | [2] | [10] | [11] | [12] | [13] | [14]

CCOP(=O)(OCC)Oc1cc(C)nc(C(C)C)n1
inactive: [16] | [1] | [2] | [17] | [10] | [12] | [13] | [14]

CN1COCN(Cc2cnc(Cl)s2)C1=N[N+](=O)[O-]
inactive: [16] | [1] | [2] | [17] | [10] | [12] | [13] | [14]

COc1cc(OC)nc(Sc2cccc(Cl)c2C(=O)O)n1
inactive: [16] | [1] | [2] | [10] | [12] | [13] | [14]

C#CC(C)(C)NC(=O)c1cc(Cl)cc(Cl)c1
inactive: [6] | [7] | [11] | [12] | [13] | [14]
active: [3] 19.1 µM | [4] 13.4 µM | [5] 23.7 µM | [8] 7.45 µM | [9] 10.4 µM | [10] 0.0239 µM

CC[C@H](C)[C@H]1O[C@]2(C=C[C@@H]1C)C[C@@H]1C[C@@H](C/C=C(\C)[C@@H](O[C@H]3C[C@H](OC)[C@@H](O[C@H]4C[C@H](OC)[C@@H](NC)[C@H](C)O4)[C@H](C)O3)[C@@H](C)/C=C/C=C3\CO[C@@H]4[C@H](O)C(C)=C[C@@H](C(=O)O1)[C@]34O)O2
active: [10] 16.4 µM | [13] 87.5 µM | [14] 12.7 µM | [15] 15.5 µM
inactive: [16] | [1] | [2] | [11] | [12]

Nc1nc(N)nc(NC2CC2)n1
not listed: [1] | [2] | [17]
inactive: all other assays above

CCC(=NOC/C=C/Cl)C1=C(O)CC(C2CCOCC2)CC1=O (stereo not drawn)
active: [13] 0.414 µM
inactive: [16] | [1] | [2] | [17] | [10] | [12] | [14] | [15]

CC(C1CC1)C(O)(Cn1cncn1)c1ccc(Cl)cc1 (stereo not drawn)
inactive: [1] | [2] | [10] | [11] | [12] | [13] | [14]
active: [4] 4.38 µM | [5] 3.21 µM | [9] 2.23 µM

CC(C)[C@H](C(=O)O[C@H](C#N)c1cccc(Oc2ccccc2)c1)c1ccc(Cl)cc1
inactive: [16] | [1] | [2] | [10] | [11] | [12] | [13] | [14]

CCCCSP(=O)(SCCCC)SCCCC
inactive: [16] | [1] | [2] | [10] | [11] | [12] | [13] | [14]

Cc1cc(C2CC2)nc(Nc2ccccc2)n1
active: [10] 50 µM
inactive: [16] | [1] | [2] | [11] | [12] | [13] | [14]

CCCOCC(=Nc1ccc(Cl)cc1C(F)(F)F)n1ccnc1
active: [4] 0.377 µM | [5] 0.147 µM | [7] 0.105 µM | [8] 0.165 µM | [9] 0.336 µM | [10] 50 µM | [14] 37.6 µM
not listed: [15] | [16]
inactive: all other assays above

FC(F)C(F)(F)OCC(Cn1cncn1)c1ccc(Cl)cc1Cl (stereo not drawn)
active: [17] 72.2 µM | [10] 81.5 µM | [12] 33.6 µM | [13] 97.3 µM | [14] 49.8 µM
not listed: [11] | [15] | [16]
inactive: all other assays above

CC(C)=CC1C(C(=O)OCN2C(=O)C3=C(CCCC3)C2=O)C1(C)C (stereo not drawn)
inactive: [16] | [1] | [2] | [10] | [12] | [13] | [14]

S=C1NCCN1
inactive: [16] | [1] | [2] | [10] | [11] | [12] | [13] | [14]

CC(=NC#N)N(C)Cc1ccc(Cl)nc1
inactive: [16] | [1] | [2] | [10] | [11] | [12] | [13] | [14] | [15]

CCOC(=O)CC(SP(=O)(OC)OC)C(=O)OCC (stereo not drawn)
inactive: [16] | [1] | [2] | [10] | [11] | [12] | [13] | [14] | [15]
